According to the supplement of paper PMC3334620:
The full ranking holds about 33,000 sequences; the median of “E-score (-0.5 to 0.5)” is about -0.054, and the highest 2% start at about 0.39. This is one part of a sample in which the highest values are shown more often than they occur.

Target: Ylr278c (UniProt Q05854)
Test: PBM E-score (8-mer binding enrichment) (E-score (-0.5 to 0.5)); higher = stronger / more preferred TF binding
Conditions: protein concentration: 200 nM; construct: GST-DNA-binding domain
Summary of the method: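 Full-length yeast transcription factors or their DNA-binding domains, GST-tagged and expressed with PURExpress, were applied at about 100-200 nM to universal all-10-mer Agilent arrays. These arrays had been made double-stranded by primer extension on fresh or once-stripped slides. Detection used fluorescent anti-GST, normalisation used masliner, and E-scores for ungapped eight-base words pooled with reverse complements came from the Universal PBM Analysis Suite.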

Sequence of UniProt Q05854 (Q05854 whole entry): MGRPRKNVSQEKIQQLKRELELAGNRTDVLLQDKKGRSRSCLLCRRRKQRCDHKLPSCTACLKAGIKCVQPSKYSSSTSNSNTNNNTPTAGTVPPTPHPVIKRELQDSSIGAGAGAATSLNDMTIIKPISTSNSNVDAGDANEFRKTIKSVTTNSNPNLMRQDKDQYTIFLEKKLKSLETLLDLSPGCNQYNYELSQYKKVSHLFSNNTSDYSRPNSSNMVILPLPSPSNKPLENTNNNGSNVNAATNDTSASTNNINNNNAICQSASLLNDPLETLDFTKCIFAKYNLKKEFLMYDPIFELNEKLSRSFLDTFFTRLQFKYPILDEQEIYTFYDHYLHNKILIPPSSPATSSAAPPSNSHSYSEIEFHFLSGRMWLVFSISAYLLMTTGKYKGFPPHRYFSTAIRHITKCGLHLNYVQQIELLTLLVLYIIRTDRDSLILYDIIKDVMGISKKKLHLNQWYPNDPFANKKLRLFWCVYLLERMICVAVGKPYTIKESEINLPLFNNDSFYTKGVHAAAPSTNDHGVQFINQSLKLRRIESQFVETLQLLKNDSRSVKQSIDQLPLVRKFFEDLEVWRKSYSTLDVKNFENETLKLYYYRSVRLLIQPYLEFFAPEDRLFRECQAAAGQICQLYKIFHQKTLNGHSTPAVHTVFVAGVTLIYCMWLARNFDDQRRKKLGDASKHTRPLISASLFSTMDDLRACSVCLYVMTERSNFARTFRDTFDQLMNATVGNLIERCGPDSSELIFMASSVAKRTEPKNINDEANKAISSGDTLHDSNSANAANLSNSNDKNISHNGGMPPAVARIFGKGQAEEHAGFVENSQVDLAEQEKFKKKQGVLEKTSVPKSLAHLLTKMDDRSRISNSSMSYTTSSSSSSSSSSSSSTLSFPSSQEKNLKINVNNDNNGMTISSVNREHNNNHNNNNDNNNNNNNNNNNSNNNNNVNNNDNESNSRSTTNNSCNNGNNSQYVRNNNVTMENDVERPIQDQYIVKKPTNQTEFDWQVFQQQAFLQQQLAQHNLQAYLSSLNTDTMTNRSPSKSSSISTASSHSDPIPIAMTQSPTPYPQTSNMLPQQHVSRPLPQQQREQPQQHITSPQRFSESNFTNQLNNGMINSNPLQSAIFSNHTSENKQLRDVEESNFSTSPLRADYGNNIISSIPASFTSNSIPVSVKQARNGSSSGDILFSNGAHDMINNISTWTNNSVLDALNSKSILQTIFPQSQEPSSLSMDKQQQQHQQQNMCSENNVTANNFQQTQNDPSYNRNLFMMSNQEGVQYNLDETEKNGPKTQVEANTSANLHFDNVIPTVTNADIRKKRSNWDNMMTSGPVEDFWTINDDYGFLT

| Sequence | PBM E-score |
| --- | --- |
| ATCCGATA | 0.399 |
| AAGGCCGG | 0.434 |
| CCCTCCAG | -0.0892 |
| ATCGAAAG | -0.0309 |
| AATACCTG | -0.107 |
| AGCCGGTC | 0.134 |
| AGCCGGGC | 0.167 |
| AACTTCCG | 0.433 |
| ACCGGATA | 0.265 |
| ATCCGCGA | 0.253 |
| ATAAGTAA | 0.0323 |
| AGCCGGTG | 0.246 |
| ATCCCCCG | 0.3 |
| ATCCTGGA | -0.101 |
| AGTCCGGC | 0.44 |
| AAGGAGTG | -0.179 |
| ATGAATTA | -0.228 |
| CTCCGAGC | 0.439 |
| CCGTCGGC | 0.366 |
| CAGTGGCG | 0.0163 |
| AGCAGCCA | -0.259 |
| ATTGGCAC | -0.247 |
| CATGTTGA | -0.0612 |
| AATGCGGA | 0.396 |
| AGATCGCC | -0.00696 |

| Sequence | PBM E-score |
| --- | --- |
| GGATTTTA | 0.283 |
| CTGCAGCA | -0.151 |
| AGATCGGG | 0.222 |
| GCTCCGCA | 0.377 |
| GTGGAGAA | -0.0956 |
| ACACTCCG | 0.398 |
| CCGGAGCG | 0.458 |
| GTAGAAGA | -0.177 |
| AGAGCGGA | 0.254 |
| AGCCTACA | -0.0936 |
| ACGGAGCC | 0.385 |
| GCAGGAGC | -0.194 |
| CATAGCCG | 0.23 |
| GCTCTGGA | -0.1 |
| CTCCCGGC | 0.356 |
| CAGAGAGC | -0.184 |
| AACTGGGG | 0.00524 |
| CTGCGAAA | -0.0633 |
| AACCCCGG | 0.458 |
| ACCGGCCT | 0.179 |
| ATCACGGA | 0.365 |
| ACGCCCGG | 0.305 |
| CCTGTCCC | -0.128 |
| AGTCCGGG | 0.44 |
| GATCCGAC | 0.285 |

| Sequence | PBM E-score |
| --- | --- |
| TGGAATAA | -0.0106 |
| ACCTCAAT | -0.178 |
| ACCCAAGT | -0.215 |
| GCGGAGGA | 0.406 |
| AGGAGCTC | -0.122 |
| GGGGAGTA | 0.0376 |
| CCGGAGAG | 0.456 |
| CGGAAGTA | 0.342 |
| ATATGCTA | -0.0729 |
| AGTAGATG | -0.0703 |
| TATATGCA | -0.245 |
| CAATCATG | -0.214 |
| CAATTCCA | -0.0617 |
| GTATCGAA | -0.103 |
| GGGAGGTA | -0.0269 |
| AGGAGAGC | -0.275 |
| CGGAGTTC | 0.494 |
| ATGTCTAC | -0.1 |
| CAGCCACC | 0.0671 |
| ACCACTTA | -0.0492 |
| AACGCCGA | 0.433 |
| GTCCGCGA | 0.313 |
| ACTTTGCC | 0.0108 |
| ACTAATGC | 0.126 |
| GCCCGGCC | 0.32 |

| Sequence | PBM E-score |
| --- | --- |
| CCCCTCAG | -0.124 |
| ATGGGAGA | -0.309 |
| GCCCGGCA | 0.255 |
| GACTGGGA | 0.0171 |
| ACGGAAAC | 0.278 |
| AGTCCCCC | -0.261 |
| TAGCTAGA | -0.285 |
| ATTCCGGA | 0.46 |
| CCTCGGCG | 0.359 |
| CGCCTAAA | -0.186 |
| AGGGCCCA | 0.00775 |
| ATGGAGCG | -0.0671 |
| CACGGAAA | 0.328 |
| CCCCCGAC | 0.228 |
| AATTAGCT | 0.0507 |
| AGGCCTTC | -0.221 |
| AACGGAGA | 0.393 |
| AATATCCA | 0.0239 |
| CAAAGCTA | -0.093 |
| CTTGGCGA | -0.203 |
| AATCGGTG | 0.126 |
| ATCAAGGG | -0.1 |
| TCCGGCGA | 0.437 |
| TCCAAACA | -0.094 |
| GTCCAAGA | -0.185 |

| Sequence | PBM E-score |
| --- | --- |
| GCTACCCA | -0.196 |
| CGGCGCCG | 0.461 |
| ATCCGTGC | 0.125 |
| CACGGATA | 0.196 |
| ACAGCAGC | -0.191 |
| GAATCGGC | 0.33 |
| CCCGGCCA | 0.267 |
| AACGCCGC | 0.339 |
| GCCTTTAC | -0.0652 |
| AGGTGTCG | 0.0347 |
| CCAACTGG | -0.22 |
| CGGACCAC | 0.293 |
| GTCTCCTA | -0.166 |
| GCTGAACA | -0.153 |
| CGTAAGGC | -0.161 |
| TGGAGCAA | -0.111 |
| GACCCGGA | 0.391 |
| CCCACCGA | 0.00192 |
| CCGGGACC | 0.408 |
| CGCCGGCC | 0.367 |
| GCCTCCAC | -0.044 |
| GGGCCGTA | 0.0879 |
| CGCTCCGA | 0.432 |
| ATGCCGAG | 0.213 |
